Reference: PubChem BioAssay
For some assays here: Potency and affinity values are given separately. Calls of active or inactive are those of the source. Unless noted, how the calls were made is not given here.

What was measured:
[1] = antimalarial activity against Dd2 strain (AID 2302;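 active means growth inhibition above 50% at the single 2 µM test dose, taken to imply half-maximal potency below 2 µM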;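 further: 0% = DMSO untreated growth and 100% = chloroquine plus artemisinin killed control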); details: P. falciparum Dd2 in RBCs, LDH growth readout, 72 h; at 2 µM; hits give high values
[2] = human hepatoma cell viability loss – ATP luminescence, cytotoxicity control for P. falciparum antimalarial project, primary screen (AID 2303;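 active means inhibition above 50%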;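 further: 0% = DMSO wells and 100% = digitonin-killed cells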); details: HepG2 viability, 24-48 h, at 10 µM, hits give high values
[3] = target: L-lactate dehydrogenase (Plasmodium falciparum (isolate CDC / Honduras)) (UniProt Q27743); assay: PfLDH activity inhibition – cell lysate, 3D7 strain, counter-screen for P. falciparum growth inhibition project (AID 2304);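 further: 0% = vehicle and 100% = reference inhibitor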; details: P. falciparum 3D7 crude extract, LDH APAD/NBT absorbance; at 2 µM; hits give high values
[4] = inhibition of 3D7 malaria parasite growth – strain 3D7 (AID 2306);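 further: 0% = DMSO wells and 100% = chloroquine plus artemisinin control wells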; details: P. falciparum 3D7 erythrocytic growth, LDH absorbance, 72 h; at 2 µM; hits give high values
[5] = target: Calcium-dependent protein kinase 1 (Plasmodium falciparum (isolate 3D7)) (UniProt P62344); assay: PfCDPK1 kinase inhibitors, biochemical, TCAMS library (AID 1159585; cut-off not given, nearly all actives have IC50 up to about 0.98 µM;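 further: inhibitors leave more ATP so luminescence rises with inhibition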); details: recombinant PfCDPK1, Kinase-Glo ATP depletion luminescence
[6] = target: Plasmodium falciparum protein kinase 6 (PK6, PF3D7_1337100) (UniProt Q8IDW1); assay: PfPK6 kinase inhibitors, biochemical, TCAMS library (AID 1159586); details: recombinant PfPK6, Kinase-Glo ATP depletion luminescence
[7] = target: Protein kinase 7 (PK7), Plasmodium falciparum 3D7 (PF3D7_0213400) (UniProt Q7YTF7); assay: inhibition of Plasmodium PK7 catalytic activity – biochemical, TCAMS antimalarial set, Kinase-Glo luminescence (AID 1159587); details: recombinant PfPK7, Kinase-Glo ATP depletion luminescence
[8] = target: Calcium-dependent protein kinase 4 (Plasmodium falciparum (isolate 3D7)) (UniProt Q8IBS5); assay: PfCDPK4 kinase inhibitors, biochemical, TCAMS library (AID 1159588; cut-off not given, nearly all actives have IC50 up to about 0.91 µM); details: recombinant PfCDPK4, Kinase-Glo ATP depletion luminescence
Calcium-dependent protein kinase 4 (Plasmodium falciparum (isolate 3D7)), sequence (Q8IBS5 whole entry, looked up): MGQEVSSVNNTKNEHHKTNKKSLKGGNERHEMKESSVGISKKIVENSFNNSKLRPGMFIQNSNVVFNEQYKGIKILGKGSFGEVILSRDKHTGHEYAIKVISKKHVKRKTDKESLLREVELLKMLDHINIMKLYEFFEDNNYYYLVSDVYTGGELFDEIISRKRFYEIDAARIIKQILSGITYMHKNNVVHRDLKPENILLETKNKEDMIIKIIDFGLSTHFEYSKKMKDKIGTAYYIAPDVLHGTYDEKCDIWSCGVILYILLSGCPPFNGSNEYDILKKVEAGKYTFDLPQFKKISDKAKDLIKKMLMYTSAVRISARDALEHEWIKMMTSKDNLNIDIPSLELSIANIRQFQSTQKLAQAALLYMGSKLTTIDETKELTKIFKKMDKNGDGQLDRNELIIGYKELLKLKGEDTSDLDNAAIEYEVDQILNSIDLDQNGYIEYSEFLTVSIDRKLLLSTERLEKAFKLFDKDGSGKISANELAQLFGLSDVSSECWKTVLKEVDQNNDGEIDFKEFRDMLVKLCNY

Calcium-dependent protein kinase 1 (Plasmodium falciparum (isolate 3D7)), sequence (P62344 whole entry, looked up): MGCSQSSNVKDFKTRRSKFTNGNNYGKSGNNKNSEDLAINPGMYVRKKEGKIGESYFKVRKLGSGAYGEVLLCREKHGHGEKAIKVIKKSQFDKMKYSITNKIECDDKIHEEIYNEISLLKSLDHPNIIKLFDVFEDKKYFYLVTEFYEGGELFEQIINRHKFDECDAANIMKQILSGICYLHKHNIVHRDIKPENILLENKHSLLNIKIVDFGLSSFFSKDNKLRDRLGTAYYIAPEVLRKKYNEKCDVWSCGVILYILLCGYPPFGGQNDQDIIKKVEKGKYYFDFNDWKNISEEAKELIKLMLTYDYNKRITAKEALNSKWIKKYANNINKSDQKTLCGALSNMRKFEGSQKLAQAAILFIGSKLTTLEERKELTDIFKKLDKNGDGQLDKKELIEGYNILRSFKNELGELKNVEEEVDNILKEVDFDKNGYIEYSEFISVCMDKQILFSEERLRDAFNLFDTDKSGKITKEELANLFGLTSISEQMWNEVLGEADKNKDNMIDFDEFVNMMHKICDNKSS
Plasmodium falciparum protein kinase 6 (PK6, PF3D7_1337100), sequence (Q8IDW1 1-305): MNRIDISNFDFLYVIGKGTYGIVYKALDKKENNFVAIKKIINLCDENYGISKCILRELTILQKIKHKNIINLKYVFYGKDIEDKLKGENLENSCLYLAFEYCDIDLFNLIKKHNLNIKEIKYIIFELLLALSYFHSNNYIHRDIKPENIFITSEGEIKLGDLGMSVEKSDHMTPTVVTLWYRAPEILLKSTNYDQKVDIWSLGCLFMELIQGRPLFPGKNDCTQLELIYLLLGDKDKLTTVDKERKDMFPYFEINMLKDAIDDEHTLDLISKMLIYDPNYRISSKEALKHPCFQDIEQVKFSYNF
Protein kinase 7 (PK7), Plasmodium falciparum 3D7 (PF3D7_0213400), sequence (Q7YTF7 1-343): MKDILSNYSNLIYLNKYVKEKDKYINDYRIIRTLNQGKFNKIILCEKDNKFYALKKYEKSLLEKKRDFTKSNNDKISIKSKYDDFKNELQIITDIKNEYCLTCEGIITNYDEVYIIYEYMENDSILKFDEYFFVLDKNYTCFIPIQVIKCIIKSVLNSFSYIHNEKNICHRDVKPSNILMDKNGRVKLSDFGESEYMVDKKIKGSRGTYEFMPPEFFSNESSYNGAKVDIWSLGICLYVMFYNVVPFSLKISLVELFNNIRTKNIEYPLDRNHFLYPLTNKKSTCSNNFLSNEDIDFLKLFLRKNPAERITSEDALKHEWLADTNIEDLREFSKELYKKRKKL
L-lactate dehydrogenase (Plasmodium falciparum (isolate CDC / Honduras)), sequence (Q27743 whole entry, looked up): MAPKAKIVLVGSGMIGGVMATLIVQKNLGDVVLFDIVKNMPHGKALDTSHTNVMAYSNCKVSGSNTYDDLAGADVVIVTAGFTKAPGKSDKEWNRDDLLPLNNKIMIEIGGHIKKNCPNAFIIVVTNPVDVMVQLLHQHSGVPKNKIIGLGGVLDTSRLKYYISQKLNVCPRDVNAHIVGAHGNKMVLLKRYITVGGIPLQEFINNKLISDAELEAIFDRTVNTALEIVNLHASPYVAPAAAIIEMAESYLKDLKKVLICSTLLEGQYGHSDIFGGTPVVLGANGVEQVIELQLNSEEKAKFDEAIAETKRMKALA

Oc1c(Br)cc2oc3c(c2c1CNCc1ccccc1)CCCC3
inactive: inhibition [2] -19% | inhibition [3] 0% | outcome [5] | outcome [6] | outcome [7] | outcome [8]
active: growth inhibition [1] 74% | growth inhibition [4] 99%

CCn1ccc2c(N3CCCS3(=O)=O)cc(C(=O)N[C@@H](Cc3ccccc3)[C@H](O)CNC3CCCCC3)cc21
inactive: inhibition [2] -1% | inhibition [3] 1% | outcome [5] | outcome [6] | outcome [7] | outcome [8]
active: growth inhibition [1] 98% | growth inhibition [4] 97%

CCNC(=O)Nc1ccc(-c2ccc(-c3nc4c(C)cccc4[nH]3)s2)cc1
inactive: growth inhibition [1] 13% | inhibition [2] 18% | inhibition [3] -2% | outcome [5] | outcome [6] | outcome [7] | outcome [8]
active: growth inhibition [4] 96%

c1cc(Cc2ccc(Nc3c4ccccc4nc4ccccc34)cc2)cc(Nc2c3ccccc3nc3ccccc23)c1
inactive: inhibition [3] -5% | outcome [5] | outcome [6] | outcome [7] | outcome [8]
active: growth inhibition [1] 100% | inhibition [2] 91% | growth inhibition [4] 100%

O=C(Nc1cc(F)cc(F)c1)N1CCOC(CCN2CCC(c3ccccc3)CC2)(c2ccc(Cl)c(Cl)c2)C1 (stereo unspecified)
inactive: inhibition [2] 31% | inhibition [3] 0% | outcome [5] | outcome [6] | outcome [7] | outcome [8]
active: growth inhibition [1] 69% | growth inhibition [4] 91%

O=C(/C=C/c1ccc(Cl)c(Cl)c1)NCCCCCCN1CCCN(C(=O)Nc2cc(Cl)cc(Cl)c2)CC1
active: growth inhibition [4] 98%
inactive: growth inhibition [1] 2% | inhibition [2] 26% | inhibition [3] -3% | outcome [5] | outcome [6] | outcome [7] | outcome [8]

Cn1ccc2c3c(N)nc(N)nc3ccc21
inactive: growth inhibition [1] 17% | inhibition [3] 6% | outcome [5] | outcome [6] | outcome [7] | outcome [8]
active: inhibition [2] 59% | growth inhibition [4] 91%

COc1ccc(CN2CCCN(Cc3cccc(NC(=O)c4cc5ccccc5s4)c3)CC2)cc1
inactive: growth inhibition [1] 32% | inhibition [2] 32% | inhibition [3] 5% | outcome [5] | outcome [6] | outcome [7] | outcome [8]
active: growth inhibition [4] 94%

Cc1cc(CN2CCC(N3CC(c4ccccc4)(c4ccccc4)OCC3=O)C2)ccc1O (stereo unspecified)
inactive: inhibition [2] 3% | inhibition [3] 3% | outcome [5] | outcome [6] | outcome [7] | outcome [8]
active: growth inhibition [1] 52% | growth inhibition [4] 89%

c1ccc(CNCc2ccc(-c3ccc(-c4nc5ccccc5[nH]4)cc3)cc2)cc1
inactive: inhibition [2] 32% | inhibition [3] 1% | outcome [5] | outcome [6] | outcome [7] | outcome [8]
active: growth inhibition [1] 93% | growth inhibition [4] 101%

CCn1cnc2c(Nc3cccc([N+](=O)[O-])c3)nc(N3CCC(N4CCCCC4)CC3)nc21
inactive: growth inhibition [1] 35% | inhibition [2] 31% | inhibition [3] 3% | outcome [5] | outcome [6] | outcome [7] | outcome [8]
active: growth inhibition [4] 98%

CN=C(Nc1c(Cl)cccc1Cl)N(C)C
active: growth inhibition [4] 98%
inactive: growth inhibition [1] 1% | inhibition [2] -12% | inhibition [3] -1% | outcome [5] | outcome [6] | outcome [7] | outcome [8]

CN(CC(=O)Nc1ccc(F)c(F)c1F)c1ncnc2sc(-c3ccccc3)cc12
active: growth inhibition [4] 95%
inactive: growth inhibition [1] 34% | inhibition [2] 0% | inhibition [3] 2% | outcome [5] | outcome [6] | outcome [7] | outcome [8]

COc1ccccc1N1CCN(CCCCN(C(=O)Nc2cccc(Cl)c2)C(=O)Nc2cccc(Cl)c2)CC1
inactive: inhibition [2] 4% | inhibition [3] 7% | outcome [5] | outcome [6] | outcome [7] | outcome [8]
active: growth inhibition [1] 65% | growth inhibition [4] 100%

CC(=O)Nc1ccc2[nH]cc(C3CCN(CCC4CCN(C(=O)/C=C/c5ccc(Cl)c(Cl)c5)CC4)CC3)c2c1
active: growth inhibition [4] 95%
inactive: growth inhibition [1] 7% | inhibition [2] 13% | inhibition [3] 4% | outcome [5] | outcome [6] | outcome [7] | outcome [8]

CC(C)(C)c1ccc(CNC(=O)c2ccc(CNC3CCC(N)CC3)s2)cc1 (stereo unspecified)
active: growth inhibition [4] 100%
inactive: growth inhibition [1] 10% | inhibition [2] 41% | inhibition [3] 4% | outcome [5] | outcome [6] | outcome [7] | outcome [8]

Cc1cccc(CN2CCCN(Cc3ccc(C(=O)Nc4ccc(Cl)cc4)cc3)CC2)c1
inactive: growth inhibition [1] 17% | inhibition [3] 3% | outcome [5] | outcome [6] | outcome [7] | outcome [8]
active: inhibition [2] 54% | growth inhibition [4] 92%

Cn1c(=N)n(CC(=O)N2CCc3ccc(Cl)cc3C2Cc2ccc(Cl)c(Cl)c2)c2ccccc21 (stereo unspecified)
inactive: inhibition [3] -1% | outcome [5] | outcome [6] | outcome [7] | outcome [8]
active: growth inhibition [1] 52% | inhibition [2] 99% | growth inhibition [4] 102%

Cc1ccc(S(=O)(=O)n2cc(-c3ccnc(N)c3)c3cc(Br)cnc32)cc1
inactive: growth inhibition [1] 31% | inhibition [2] 8% | inhibition [3] 1% | outcome [5] | outcome [6] | outcome [7] | outcome [8]
active: growth inhibition [4] 98%

CCCC(C)n1ccc2c3c(N)nc(N)nc3ccc21 (stereo unspecified)
active: growth inhibition [1] 91% | inhibition [2] 70% | growth inhibition [4] 94%
inactive: inhibition [3] -2% | outcome [5] | outcome [6] | outcome [7] | outcome [8]

O=c1cc(NCCCCNCc2cccc(Br)c2)[nH]c2ccccc12
inactive: growth inhibition [1] 19% | inhibition [2] -1% | inhibition [3] 0% | outcome [5] | outcome [6] | outcome [7] | outcome [8]
active: growth inhibition [4] 98%

Cc1noc(-c2ccc(NC[C@@H](C)NC[C@H](O)c3cccc(Cl)c3)cc2)n1
inactive: inhibition [2] 11% | inhibition [3] -1% | outcome [5] | outcome [6] | outcome [7] | outcome [8]
active: growth inhibition [1] 84% | growth inhibition [4] 97%

CC(=O)c1ccc2nc[nH]c(=O)c2c1
active: growth inhibition [1] 99% | inhibition [2] 79% | growth inhibition [4] 96%
inactive: inhibition [3] -1% | outcome [5] | outcome [6] | outcome [7] | outcome [8]

O=C(CN1CCC(NCc2cnc(-c3ccc(Cl)cc3)[nH]2)CC1)N1CCc2ccccc21
inactive: growth inhibition [1] 5% | inhibition [2] 11% | inhibition [3] -8% | outcome [5] | outcome [6] | outcome [7] | outcome [8]
active: growth inhibition [4] 100%

CCNc1cc(C)nc(Nc2ccc(NC(=O)C3CCCC3)cc2)n1
inactive: inhibition [2] 13% | inhibition [3] 0% | outcome [5] | outcome [6] | outcome [7] | outcome [8]
active: growth inhibition [1] 69% | growth inhibition [4] 99%

O=C(Nc1ccc(Cl)c(C(F)(F)F)c1)Nc1ccc(Cl)c(C(F)(F)F)c1
inactive: inhibition [2] 1% | inhibition [3] 6% | outcome [5] | outcome [6] | outcome [7] | outcome [8]
active: growth inhibition [1] 96% | growth inhibition [4] 94%

Cc1ccc(S(=O)(=O)NC2CCN(c3ccnc4cc(Cl)ccc34)C2)cc1 (stereo unspecified)
inactive: inhibition [2] 21% | inhibition [3] -3% | outcome [5] | outcome [6] | outcome [7] | outcome [8]
active: growth inhibition [1] 90% | growth inhibition [4] 99%

C[C@@H]1CN(c2ccc3occ(C(=O)Nc4ccc(-c5ccncc5)c(Cl)c4)c3c2)C[C@H](C)N1C
active: growth inhibition [1] 96% | growth inhibition [4] 100%
inactive: inhibition [2] 14% | inhibition [3] -4% | outcome [5] | outcome [6] | outcome [7] | outcome [8]

O=C(Nc1ccc(-c2nc3ccccc3[nH]2)cc1)C1CCN(Cc2cccc(F)c2F)CC1
inactive: inhibition [2] 23% | inhibition [3] 2% | outcome [5] | outcome [6] | outcome [7] | outcome [8]
active: growth inhibition [1] 51% | growth inhibition [4] 97%

O=C(Nc1cccc(C(F)(F)F)c1)c1cccc2[nH]c(C(F)(F)F)nc12
active: growth inhibition [1] 98% | inhibition [2] 81% | growth inhibition [4] 100%
inactive: inhibition [3] -7% | outcome [5] | outcome [6] | outcome [7] | outcome [8]

Cc1ccc(NS(=O)(=O)c2ccc(-c3ccccc3)cc2)c(Cn2cnc(N3CCCNCC3)cc2=O)c1
active: growth inhibition [4] 87%
inactive: growth inhibition [1] 33% | inhibition [2] 10% | inhibition [3] 4% | outcome [5] | outcome [6] | outcome [7] | outcome [8]

Oc1ccccc1CNCC12CC3CC(CC(C3)C1)C2
inactive: inhibition [2] -4% | inhibition [3] 5% | outcome [5] | outcome [6] | outcome [7] | outcome [8]
active: growth inhibition [1] 99% | growth inhibition [4] 98%

OC(COc1ccccc1-c1nc2ccccc2o1)CN1CCCN(CCc2ccccc2)CC1 (stereo unspecified)
inactive: growth inhibition [1] 2% | inhibition [2] 39% | inhibition [3] -5% | outcome [5] | outcome [6] | outcome [7] | outcome [8]
active: growth inhibition [4] 97%

COc1cc2ccccc2c(OC)c1CCNCCCCNCCc1c(OC)cc2ccccc2c1OC
inactive: growth inhibition [1] 30% | inhibition [3] 7% | outcome [5] | outcome [6] | outcome [7] | outcome [8]
active: inhibition [2] 100% | growth inhibition [4] 99%

OCCN1CCN(c2nc(Nc3cccc(F)c3)c3cnn(-c4ccccc4)c3n2)CC1
active: growth inhibition [1] 76% | inhibition [2] 89% | growth inhibition [4] 100%
inactive: inhibition [3] -2% | outcome [5] | outcome [6] | outcome [7] | outcome [8]

CCc1ccccc1-c1csc(C(=O)NCC2CCN(Cc3ccc(C(C)(C)C)cc3)C2)c1 (stereo unspecified)
active: growth inhibition [4] 90%
inactive: growth inhibition [1] 15% | inhibition [2] 25% | inhibition [3] -2% | outcome [5] | outcome [6] | outcome [7] | outcome [8]

Cc1cnc(CS(=O)c2nc3ccc(C(F)(F)F)cc3[nH]2)cc1OCc1ccccc1 (stereo unspecified)
active: growth inhibition [1] 76% | growth inhibition [4] 93%
inactive: inhibition [2] -7% | inhibition [3] -2% | outcome [5] | outcome [6] | outcome [7] | outcome [8]
